Screens as filed in PubChem BioAssay.
GRP78 ERSR act: induces the endoplasmic reticulum stress response in human glioma cells; U87-MG GRP78 promoter luciferase reporter, 16 h; Potency, µM, for the others: at the top dose activation, usual class: activators; hit rate 0.02% among 420,000; active means well fitted activation curve with a large enough effect; further: potency means the concentration at half of the fitted maximal effect; series mostly up to about 76 µM; % of control where 0% means no effect; nearly all actives have a fitted effect of over 35% in size
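Stably transfected U87-MG glioma cells carrying a GRP78-based luciferase sensor; 16 h compound incubation. Luminescence end-point read 10 min after Bright-Glo addition at room temperature.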
D1 PAM: human D1 dopamine receptor positive modulation; P21728; HEK293 TREx D1 cells, calcium flux, dopamine EC20 potentiation; potentiation, % at 10 µM; hit rate 0.036% among 360,000; AID 504651; in the data active means potentiation above about 30%; further: 0% is about no effect
Target sequence (P21728 whole entry, looked up): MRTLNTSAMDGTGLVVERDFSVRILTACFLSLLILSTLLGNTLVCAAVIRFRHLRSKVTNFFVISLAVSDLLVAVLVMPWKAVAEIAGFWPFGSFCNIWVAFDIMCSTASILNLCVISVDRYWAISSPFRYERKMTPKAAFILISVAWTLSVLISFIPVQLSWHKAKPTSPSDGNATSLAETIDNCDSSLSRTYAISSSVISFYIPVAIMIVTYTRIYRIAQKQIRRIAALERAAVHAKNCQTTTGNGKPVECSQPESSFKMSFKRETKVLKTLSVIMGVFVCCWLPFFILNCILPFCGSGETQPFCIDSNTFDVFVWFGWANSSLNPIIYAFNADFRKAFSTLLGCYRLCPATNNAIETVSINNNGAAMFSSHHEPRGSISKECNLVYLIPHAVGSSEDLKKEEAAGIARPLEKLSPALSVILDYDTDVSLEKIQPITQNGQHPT
TRHR enhancer: allosteric enhancers of human TRH receptor; enhancement, % at 2 µM; P34981; TRHR cells, fluo-8 calcium fluorescence, EC20 TRH enhancement; hit rate 0.66% among 360,000; in the data active means enhancement above about 30%; further: 0% is about no effect
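TRHR-expressing cells loaded with fluo-8 calcium dye were read kinetically (ex 480/em 530) during compound addition, then stimulated with an EC20 of TRH (10 nM final). Enhancement of the Gq-mediated intracellular calcium response was scored.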
D1 antagonist: blocks dopamine activation of the human D1 receptor | HEK293 TREx D1 cells, calcium flux, dopamine EC80; stronger effect = lower value | activity change, negative = inhibition, % at 10 µM | hit rate 3.2% among 360,000 | AID 504652; in the data active means activity change below about -30%; further: on the % scale 0 is the no-effect control and ±100 the full control effect
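Tetracycline-induced HEK293 Trex D1 cells, force-coupled to calcium, dye-loaded; compounds added and read 180 s, then EC80 dopamine added and calcium flux tracked kinetically another 180 s.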
D1 agonist: human D1 receptor agonism; P21728; activation, % at 2 µM; HEK293 T-REx D1 cells, calcium flux, agonist mode; hit rate 1% among 360,000; further: 0% is about no effect
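Inducible HEK293 T-REx D1 cells, force-coupled to calcium signalling, were plated at 4000 cells/well with tetracycline and held overnight at 30 C. After no-wash calcium dye loading, compound-evoked calcium rise over 180 s flagged agonists.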
TRHR ag: activates the human TRH receptor; hit rate 0.18% among 360,000; TRHR cells, calcium flux fluo-8, FDSS agonist mode; activation, % at 2 µM; P34981; further: 0% is about no effect
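TRHR-expressing cells, plated overnight in medium with 10% serum, were loaded with fluo-8 calcium dye at room temperature. After a 10 s baseline, library compound was pin-added and calcium release was recorded kinetically (ex 480/em 530) as agonist response.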
An asterisk follows results filed as active; · = no result given; ! = not confirmed by another sample. In the library only some 4% were active in any assay of this set; here they are far more common. Unless noted, no stated cut-off is given here; in the data, active means activation above about 30%; inactive means the rest.

SMILES | GRP78 ERSR act | D1 PAM | TRHR enhancer | D1 antagonist | D1 agonist | TRHR ag
CCOC(=O)/C(=C/c1ccc(N2CCC(c3ccccc3)=N2)cc1)C(C)=O | 4% | -6 | -1 | -23 | 105* | 46*
O=C(NCCN1CCN(c2ccccc2)CC1)C1CCN(S(=O)(=O)N2CCOCC2)CC1 | -1% | 4 | -3 | -11 | 2 | 0
COc1ccccc1C(=O)Nc1nnc(-c2ccc(F)cc2)o1 | 7% | · | -7 | 8 | 0 | 0
O=C(O)c1ccccc1N/N=C/c1c(Sc2nnnn2-c2ccccc2)nc2ccccn2c1=O | -3% | -5 | 8 | -43* | 20 | 22
CCCc1nc2ccccc2n1CCc1ccccc1 | -2% | -5 | 0 | -24 | -1 | -1
N#Cc1c(-c2ccccc2)cc(-c2ccc(O)cc2)nc1N | 2% | 2 | 24 | -42* | 6 | 2
CCCCNC(=S)NNC(=O)c1csc(C(C)C)c1 | 4% | -4 | 3 | -45* | -1 | 0
O=C(c1ccc(S(=O)(=O)N2CCC(c3nc4ccccc4[nH]3)CC2)cc1)N1CCOCC1 | -3% | 8 | 7 | -89* | 2 | 0
CCc1cc2c(nc1CC)CCN(CC/C(C)=N/O[C@@H](C)c1cn([C@@H]3COC[C@@H]3O)nn1)C2 | -7% | · | · | · | · | ·
CSc1cccc(NC(=O)CCc2ccccc2)c1 | 4% | 1 | 2 | -9 | 2 | -1
CCC1=NN2C(=N)/C(=C\c3ccc(SCc4ccco4)o3)C(=O)N=C2S1 | -2% | -9 | 0 | 7 | 38* | 14
COc1ccccc1-c1ccnc(-n2ncc(C(=O)N[C@H]3CCCCNC3=O)c2C2CC2)n1 | -4% | · | · | · | · | ·
CCc1nc(NCC2CCCO2)c(C#N)c2c1COC(C)(C)C2 (configuration not stated) | -5% | -2 | 8 | -35* | 1 | -1
COC[C@@H]1CCCN1[C@H]1CS(=O)(=O)N[C@@H]1COCc1ccccc1 | -4% | · | · | · | · | ·
Cc1ccc(C(=O)Nc2cc(Cl)ccc2-n2cncn2)o1 | 0% | -7 | 36* | 8 | 3 | 0
CC1CCCCC12NC(=O)N(CC(=O)Nc1cccnc1)C2=O (configuration not stated) | -1% | · | · | · | · | ·
O=C(CSc1ccc(-c2ccc(F)cc2)nn1)N1CCCc2ccccc21 | -1% | 1 | 2 | 13 | 4 | 0
CC(C)(C)c1cccc(Cn2nnc3ccccc32)c1O | -4% | -10 | -3 | -43* | 29 | 0
C=CCOC(=O)/C(=C/c1ccco1)NC(=O)/C=C/c1ccccc1 | 3% | -4 | 3 | -8 | 4 | -1
CCOc1ccccc1CNC(=O)C1CCCN(c2ncnc3c2nc2n3CCCCC2)C1 (configuration not stated) | -1% | -7 | 0 | -13 | 2 | 0
CC(=O)N1N=C(c2ccccc2)OC12CCCC2 | -4% | -5 | -2 | -21 | 0 | 0
Cc1cccc(C(=O)N2CCOc3ccc(CN(C)Cc4cc(C5CC5)n[nH]4)cc3C2)n1 | -5% | · | · | · | · | ·
O=Cc1ccc(Oc2ccc(F)cc2)nc1 | -2% | 5 | 1 | -4 | 2 | 0
CCOc1ccc(NC(=O)Cn2cnc3nc4c(cc3c2=O)CCCC4)cc1 | -3% | 1 | 0 | 12 | 0 | 0
CCCCCNC(=O)c1cc(S(=O)(=O)N2CCCCC2)ccc1F | -2% | -2 | -5 | -62* | 2 | -1
O=C(Nc1ccc(F)cc1F)c1cc2ccc3cccnc3c2[nH]1 | -1% | 0 | -7 | -2 | 1 | 1
O=C(COc1ccc2ccccc2c1Br)Nc1cccnc1 | 2% | -10 | -8 | -42* | 12 | -1
O=C(NCCCN1CCN(c2ccccc2F)CC1)c1cc2c(s1)-c1ccccc1OC2 | -3% | -7 | -6 | -46* | 5 | 0
